Source: PubChem BioAssay (NCI)
About 79,000 compounds went through this panel and 15% of them were active in at least one assay; those are over-represented in the sample as a whole. Rule as the data show it: active = growth inhibition above about 70%; inactive = the rest.

Assays:
[1] = NCI Yeast Anticancer Drug Screen. Data for the rad50 strain (AID 155);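 also: 0% = growth of vehicle-only cultures of the same strain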; conditions: S. cerevisiae rad50 strain growth inhibition; at 50.0 µM; hits give high values
How it was run: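 Inhibition values express reduced yeast growth in compound-treated cultures relative to vehicle-treated controls.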

[2] = NCI Yeast Anticancer Drug Screen. Data for the mec2-1 strain (AID 157); conditions: S. cerevisiae mec2-1 strain, at 50.0 µM, hits give high values
How it was run: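 Using mec2-1 yeast: add compound, measure growth, express inhibition versus vehicle-treated cultures.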

[3] = NCI Yeast Anticancer Drug Screen. Data for the sgs1 mgt1 strain (AID 161);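 also: 0% = growth of cultures given vehicle only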; conditions: S. cerevisiae sgs1 mgt1 strain, at 50.0 µM, hits give high values
How it was run: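 Growth of a repair-deficient yeast mutant was monitored after compound treatment and expressed as inhibition relative to vehicle-treated cultures.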

[4] = NCI Yeast Anticancer Drug Screen. Data for the cln2 rad14 strain (AID 165);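 also: 0% = growth equal to vehicle treated cultures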; conditions: S. cerevisiae cln2 rad14 strain, at 50.0 µM, hits give high values
How it was run: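 Yeast strain cln2 rad14, bearing defects in cell cycle control and DNA repair, serves as the test system; values reflect growth inhibition compared with vehicle.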

[5] = NCI Yeast Anticancer Drug Screen. Data for the bub3 strain (AID 167); conditions: S. cerevisiae bub3 mutant strain, at 50.0 µM, hits give high values
How it was run: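 Steps: expose the mutant yeast strain to compound; grow alongside vehicle-treated cultures; measure growth; express inhibition against the vehicle cultures.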

[6] = NCI Yeast Anticancer Drug Screen. Data for the mlh1 rad18 strain (AID 175); conditions: S. cerevisiae mlh1 rad18 strain growth inhibition; at 50.0 µM; hits give high values
How it was run: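 Steps: expose repair-defective yeast to compound; measure growth; express inhibition against vehicle-treated controls.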

Measured: growth inhibition

O=C(O)C(Cc1cccs1)C(=O)OCCc1ccccc1 (centres undefined)
inactive: [1] -4.95% | [2] -6.45% | [3] 1.05% | [4] -10.8% | [5] -13.7% | [6] 21.7%

CC(=O)OC1CCC2(C)C(CCC34OC23CCC2(C)C(C(C)CCCC(C)C)CCC24C)C1(C)C (centres undefined)
inactive: [1] 45.4% | [2] 16.4% | [3] 39.5% | [4] 1% | [5] -1% | [6] 28.4%

O=C1Nc2ccccc2C12CCNC2Cc1ccccc1 (centres undefined)
inactive: [1] -17.2% | [2] -12.2% | [3] -11.8% | [4] 19.8% | [5] -8.55% | [6] -21.4%

O=C1/C=C2/C=CC=CN2C(=O)/C=C2/C=CC=CN12
inactive: [1] -1.6% | [2] -15.3% | [3] -15% | [4] 1.65% | [5] 0.95% | [6] -11.9%

CCN(CC)CCOC(=O)Cc1cccc2c(=O)cc(-c3ccc(OC)cc3)oc12
inactive: [1] 50.4% | [2] -9.95% | [3] -12.4% | [4] 8.9% | [5] -10.2% | [6] -45.4%

Cc1cc(C)cc(N=Nc2c(N)nc(N)[nH]c2=O)c1
inactive: [1] 4.85% | [2] -10.7% | [3] -49.9% | [4] -11.2% | [5] -3.2% | [6] -7.3%

Nc1nc(N)c2ncn(-c3ccc(Cl)cc3)c2n1
inactive: [1] -0.7% | [2] 14.2% | [3] 9.8% | [4] -21.4% | [5] -0.85% | [6] 8.4%

O=S(=O)(CCN1CCCCC1)c1ccc(F)cc1
inactive: [1] 21.4% | [2] -12.5% | [3] 3.05% | [4] -10.8% | [5] 2.4% | [6] 9.95%

C=C(Cl)C(=C)CCC(Cl)C(C)(C)Cl (centres undefined)
inactive: [1] 12.6% | [2] 9.4% | [3] -13.7% | [4] 2.5% | [5] -16.8% | [6] -8.4%

COC(=O)CSc1[nH]c2nc(C)nc(Nc3ccccc3)c2c1C#N
inactive: [1] -13.8% | [2] -19.2% | [3] -9.85% | [4] -6.75% | [5] -27.8% | [6] 16.1%

Cc1ncc2c(n1)NC(c1ccc([N+](=O)[O-])cc1)NC2 (centres undefined)
inactive: [1] 0.45% | [2] -2.9% | [3] -16.6% | [4] -3.7% | [5] 14.7% | [6] -1.7%

CCCCCCCCCCCCCCCCCCNC(=O)N1CCC(C)CC1
inactive: [1] -7.9% | [2] -4.8% | [3] 21.2% | [4] -13.7% | [5] 4.95% | [6] -24.6%

Cc1ccc(C)c(NC(=O)Nc2ccc(Nc3ccccc3)cc2)c1
inactive: [1] -6.3% | [2] 12.8% | [3] 15.8% | [4] -18.4% | [5] 17.1% | [6] 33%

Cc1ccc(S(=O)(=O)CCCCS(=O)(=O)c2ccc(C)cc2)cc1
inactive: [1] 1.8% | [2] 4.35% | [3] -7.1% | [4] -62.4% | [5] -27.2% | [6] 2.3%

CCOc1ccccc1N
inactive: [1] 8.75% | [2] 16.2% | [3] -34% | [4] 9.5% | [5] -32% | [6] -20.1%

O=S(=O)(c1ccccc1)N1N=C2c3ccccc3CCC[C@H]2C1c1ccccc1 (some centres undefined)
inactive: [1] 51.1% | [2] -16.4% | [3] -12.7% | [4] -49.7% | [5] 4.85% | [6] 4.85%

CCCCCc1c(C)nc(N)[nH]c1=O
inactive: [1] -3.95% | [2] 0.7% | [3] 1.2% | [4] -40% | [5] -15.4% | [6] -5.45%

Cc1ccc(NC(=O)C(=O)Cc2cccc[n+]2[O-])cc1C
inactive: [1] 25.4% | [2] 13.1% | [3] -4.1% | [4] 12.2% | [5] 9.05% | [6] -6.1%

ON(C=Nc1ccccc1)c1ccccc1
inactive: [1] 17% | [2] 19.1% | [3] 6.35% | [4] -11.5% | [5] -3.25% | [6] 7.05%

Oc1c(CN2CCN(c3ccccc3)CC2)cc(Br)c2cccnc12
inactive: [1] 34% | [2] 19.9% | [3] 41.4% | [4] -0.3% | [5] 9.4% | [6] 39.6%

CCC(C)NC(=O)c1ccc(Cl)cc1Cl (centres undefined)
inactive: [1] 15.8% | [2] -18.5% | [3] -12.7% | [4] -68.5% | [5] -28.9% | [6] -22.6%

C=CC(O)C(O)C=C (centres undefined)
inactive: [1] 15.1% | [2] -9% | [3] 20.4% | [4] 8.25% | [5] 12.9% | [6] 17.2%

CCC(C)Nc1ccc(NS(=O)(=O)CCl)cc1 (centres undefined)
inactive: [1] 54% | [2] 6.3% | [3] 13.3% | [4] 4.25% | [5] 6.6% | [6] 8.9%

CC(C)N(CCN1CCCCC1)c1ccccn1
inactive: [1] -0.9% | [2] 18.2% | [3] 7.2% | [4] -75.5% | [5] 10.3% | [6] 14.9%

COC(=O)c1[nH]c(=O)c(C#N)c(C(=O)OC)c1-c1ccc(F)cc1
inactive: [1] -4.55% | [2] -24.5% | [3] -15.4% | [4] -2% | [5] -21.2% | [6] -0.05%

O=C1N(Cc2ccccc2)CC2CCc3c(ccc4ccccc34)N12 (centres undefined)
inactive: [1] 11% | [2] -12.9% | [3] -1.3% | [4] -3.85% | [5] 4.85% | [6] 4.75%

COc1ccc(C(=O)/C=c2/c(CC(=O)c3ccc(OC)cc3)nc3nnc(N)n23)cc1
inactive: [1] 15.5% | [2] -4.05% | [3] -6.25% | [4] 21.9% | [5] 1.45% | [6] 8.6%

CCOC(=O)OC1C(OC)OC2COC(c3ccccc3)OC2C1OC(=O)OCC (centres undefined)
inactive: [1] -1.4% | [2] -13.3% | [3] -20% | [4] -15.7% | [5] -2.25% | [6] 11.4%

COc1ccc(N=Nc2cc(OC)c(N=Nc3c(O)c4ccccc4[nH]c3=O)cc2OC)cc1
inactive: [1] 18.1% | [2] 16.8% | [3] 25.1% | [4] 13.8% | [5] -14.2% | [6] 17.1%

C[C@@H]1C(N2CCCC2)=CC(=O)OC1c1ccccc1 (some centres undefined)
inactive: [1] -3.65% | [2] -11.1% | [3] 11.3% | [4] -6.4% | [5] -1.3% | [6] 1.95%

CCn1c2ccccc2c2cc(N=Nc3cc(N)ccc3N(C)C)ccc21
inactive: [1] -3.35% | [2] -7.85% | [3] -9.1% | [4] -22.3% | [5] -5.05% | [6] -4.6%

O=c1ccc2c(-c3ccccc3S(=O)(=O)O)c3ccc(O)c(O)c3oc-2c1O
inactive: [1] 3.45% | [2] 13.3% | [3] -4.4% | [4] 11% | [5] 15.6% | [6] 4.4%

Nc1nc(NCCCc2ccccc2)c(N)c(=O)[nH]1
inactive: [1] 5.1% | [2] 16.9% | [3] 6.55% | [4] -3.1% | [5] 31.6% | [6] 7.6%

CCOC(=O)c1c(N2CCCC2)ncn(Cc2ccccc2)c1=S
inactive: [1] 0.7% | [2] 12.4% | [3] 3.9% | [4] -7.75% | [5] 8.3% | [6] -5%

CC(=O)N1C(Nc2ccccc2)CCN1c1ccccc1 (centres undefined)
inactive: [1] -24.2% | [2] -31.5% | [3] -14.1% | [4] 10.9% | [5] 2.05% | [6] -8.35%

COc1ccc(CC(=O)OCCCl)cc1OC
inactive: [1] -17% | [2] -22.4% | [3] 3% | [4] -26.4% | [5] 44.1% | [6] -20.7%

N#Cc1ccccc1Br
inactive: [1] 21.4% | [2] -19.8% | [3] 21.1% | [4] 11.8% | [5] 11.8% | [6] 29.8%

NNc1cccc(Cl)n1
inactive: [1] 6.65% | [2] -4.7% | [3] -5.5% | [4] 17.6% | [5] -9.8% | [6] 8.05%

Cc1ccc(NC(=O)CN2CCCCC2)cc1
inactive: [1] -16.9% | [2] -7.65% | [3] -7% | [4] 3.9% | [5] -0.9% | [6] -21.9%
